# Key:
# Experiment in all cases: PBM; 200 nM protein, PBS
# Conditions in all cases: dsDNA, one strand shown
# HESX1 [1] = biological target: HESX1 (Homo sapiens, UniProt Q9UBX0 95-180, R165K)
# SHOX [2] = biological target: SHOX (Homo sapiens, UniProt O15266 103-189)
# ALX4 [3] = biological target: ALX4 (Homo sapiens, UniProt Q9H161 200-286)
# PRRX1 [4] = biological target: PRRX1 (Homo sapiens, UniProt P54821 80-166, F113S)
# ALX4 [5] = biological target: ALX4 (Homo sapiens, UniProt Q9H161 200-286, Q225E)
# HESX1 [6] = biological target: HESX1 (Homo sapiens, UniProt Q9UBX0 95-180)
# MSX2 [7] = biological target: MSX2 (Homo sapiens, UniProt P35548 130-214, R199I)
# ALX1 [8] = biological target: ALX1 (Homo sapiens, UniProt Q15699 118-204, L144V)
# SHOX [9] = biological target: SHOX (Homo sapiens, UniProt O15266 103-189, R173C)
# ALX1 [10] = biological target: ALX1 (Homo sapiens, UniProt Q15699 118-204, L144R)
# PROP1 [11] = biological target: PROP1 (Homo sapiens, UniProt O75360 56-141)
# HESX1 [12] = biological target: HESX1 (Homo sapiens, UniProt Q9UBX0 95-180, R109Q)
# PROP1 [13] = biological target: PROP1 (Homo sapiens, UniProt O75360 56-141, R99H)
# ALX3 = ALX3 (Homo sapiens, UniProt O95076 139-225, L168Q)
# HESX1 [14] = biological target: HESX1 (Homo sapiens, UniProt Q9UBX0 95-180, P111T)
# PROP1 [15] = biological target: PROP1 (Homo sapiens, UniProt O75360 56-141, F88S)
# MSX2 [16] = biological target: MSX2 (Homo sapiens, UniProt P35548 130-214, F161Y)
# HESX1 [17] = biological target: HESX1 (Homo sapiens, UniProt Q9UBX0 95-180, F115L)
# ALX1 [18] = biological target: ALX1 (Homo sapiens, UniProt Q15699 118-204)
# PRRX1 [19] = biological target: PRRX1 (Homo sapiens, UniProt P54821 80-166)
# PRRX1 (Homo sapiens, UniProt P54821 80-166), sequence (P54821 80-166): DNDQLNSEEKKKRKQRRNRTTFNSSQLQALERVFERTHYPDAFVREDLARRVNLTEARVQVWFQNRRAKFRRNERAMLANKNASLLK
# PROP1 (Homo sapiens, UniProt O75360 56-141, F88S), sequence (O75360 56-141 F88S): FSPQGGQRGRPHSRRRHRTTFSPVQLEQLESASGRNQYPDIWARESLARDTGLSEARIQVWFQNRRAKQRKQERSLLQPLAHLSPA
# SHOX (Homo sapiens, UniProt O15266 103-189), sequence (O15266 103-189): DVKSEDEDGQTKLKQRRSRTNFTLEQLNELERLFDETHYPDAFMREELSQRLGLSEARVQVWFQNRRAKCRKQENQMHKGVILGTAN
# HESX1 (Homo sapiens, UniProt Q9UBX0 95-180, R165K), sequence (Q9UBX0 95-180 R165K): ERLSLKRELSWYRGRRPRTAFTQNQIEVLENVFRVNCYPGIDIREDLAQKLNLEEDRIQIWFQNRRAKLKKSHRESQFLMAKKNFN
# ALX1 (Homo sapiens, UniProt Q15699 118-204, L144V), sequence (Q15699 118-204 L144V): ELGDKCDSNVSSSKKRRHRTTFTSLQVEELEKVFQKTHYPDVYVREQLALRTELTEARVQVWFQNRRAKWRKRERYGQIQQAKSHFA
# ALX3, sequence (O95076 139-225 L168Q): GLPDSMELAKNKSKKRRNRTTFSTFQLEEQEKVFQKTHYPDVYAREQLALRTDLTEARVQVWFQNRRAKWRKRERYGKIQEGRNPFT
# PROP1 (Homo sapiens, UniProt O75360 56-141), sequence (O75360 56-141): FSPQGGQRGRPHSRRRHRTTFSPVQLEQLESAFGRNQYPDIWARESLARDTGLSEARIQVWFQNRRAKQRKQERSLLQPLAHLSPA
# MSX2 (Homo sapiens, UniProt P35548 130-214, F161Y), sequence (P35548 130-214 F161Y): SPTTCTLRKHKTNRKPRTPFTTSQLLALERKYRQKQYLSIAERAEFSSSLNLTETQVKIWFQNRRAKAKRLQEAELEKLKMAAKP
# ALX1 (Homo sapiens, UniProt Q15699 118-204, L144R), sequence (Q15699 118-204 L144R): as the sequence (Q15699 118-204 L144V) above, with V27R counted along it
# HESX1 (Homo sapiens, UniProt Q9UBX0 95-180), sequence (Q9UBX0 95-180): as the sequence (Q9UBX0 95-180 R165K) above, with K71R counted along it
# HESX1 (Homo sapiens, UniProt Q9UBX0 95-180, R109Q), sequence (Q9UBX0 95-180 R109Q): as the sequence (Q9UBX0 95-180 R165K) above, with R15Q, K71R counted along it
# MSX2 (Homo sapiens, UniProt P35548 130-214, R199I), sequence (P35548 130-214 R199I): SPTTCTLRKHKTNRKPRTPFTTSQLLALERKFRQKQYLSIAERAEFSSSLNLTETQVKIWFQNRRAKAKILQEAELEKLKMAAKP
# ALX4 (Homo sapiens, UniProt Q9H161 200-286), sequence (Q9H161 200-286): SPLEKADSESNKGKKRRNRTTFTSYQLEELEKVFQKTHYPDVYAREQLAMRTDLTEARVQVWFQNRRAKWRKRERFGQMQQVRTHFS
# ALX1 (Homo sapiens, UniProt Q15699 118-204), sequence (Q15699 118-204): as the sequence (Q15699 118-204 L144V) above, with V27L counted along it
# HESX1 (Homo sapiens, UniProt Q9UBX0 95-180, F115L), sequence (Q9UBX0 95-180 F115L): as the sequence (Q9UBX0 95-180 R165K) above, with F21L, K71R counted along it
# PRRX1 (Homo sapiens, UniProt P54821 80-166, F113S), sequence (P54821 80-166 F113S): as the sequence (P54821 80-166) above, with F34S counted along it
# ALX4 (Homo sapiens, UniProt Q9H161 200-286, Q225E), sequence (Q9H161 200-286 Q225E): as the sequence (Q9H161 200-286) above, with Q26E counted along it
# HESX1 (Homo sapiens, UniProt Q9UBX0 95-180, P111T), sequence (Q9UBX0 95-180 P111T): as the sequence (Q9UBX0 95-180 R165K) above, with P17T, K71R counted along it
# SHOX (Homo sapiens, UniProt O15266 103-189, R173C), sequence (O15266 103-189 R173C): as the sequence (O15266 103-189) above, with R71C counted along it
# PROP1 (Homo sapiens, UniProt O75360 56-141, R99H), sequence (O75360 56-141 R99H): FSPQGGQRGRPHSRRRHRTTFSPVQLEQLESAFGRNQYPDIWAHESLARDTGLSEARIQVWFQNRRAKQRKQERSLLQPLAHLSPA
Sequence,binding signal (HESX1 [1]),binding signal (SHOX [2]),binding signal (ALX4 [3]),binding signal (PRRX1 [4]),binding signal (ALX4 [5]),binding signal (HESX1 [6]),binding signal (MSX2 [7]),binding signal (ALX1 [8]),binding signal (SHOX [9]),binding signal (ALX1 [10]),binding signal (PROP1 [11]),binding signal (HESX1 [12]),binding signal (PROP1 [13]),binding signal (ALX3),binding signal (HESX1 [14]),binding signal (PROP1 [15]),binding signal (MSX2 [16]),binding signal (HESX1 [17]),binding signal (ALX1 [18]),binding signal (PRRX1 [19])
AATTAACT,"12.1 upbm affinity estimate (log intensity, higher = more binding, comparable within an allelic series)","11.8 upbm affinity estimate (log intensity, higher = more binding, comparable within an allelic series)","13.9 upbm affinity estimate (log intensity, higher = more binding, comparable within an allelic series)","11.2 upbm affinity estimate (log intensity, higher = more binding, comparable within an allelic series)","13.4 upbm affinity estimate (log intensity, higher = more binding, comparable within an allelic series)","12.2 upbm affinity estimate (log intensity, higher = more binding, comparable within an allelic series)","12.4 upbm affinity estimate (log intensity, higher = more binding, comparable within an allelic series)","11.7 upbm affinity estimate (log intensity, higher = more binding, comparable within an allelic series)","9.37 upbm affinity estimate (log intensity, higher = more binding, comparable within an allelic series)","11.4 upbm affinity estimate (log intensity, higher = more binding, comparable within an allelic series)","11.5 upbm affinity estimate (log intensity, higher = more binding, comparable within an allelic series)","9.2 upbm affinity estimate (log intensity, higher = more binding, comparable within an allelic series)","11.4 upbm affinity estimate (log intensity, higher = more binding, comparable within an allelic series)","10.7 upbm affinity estimate (log intensity, higher = more binding, comparable within an allelic series)","10.7 upbm affinity estimate (log intensity, higher = more binding, comparable within an allelic series)","7.8 upbm affinity estimate (log intensity, higher = more binding, comparable within an allelic series)","13.1 upbm affinity estimate (log intensity, higher = more binding, comparable within an allelic series)","7.81 upbm affinity estimate (log intensity, higher = more binding, comparable within an allelic series)","12.3 upbm affinity estimate (log intensity, higher = more binding, comparable within an allelic series)","13.3 upbm affinity estimate (log intensity, higher = more binding, comparable within an allelic series)"
AATTAGTG,"12.1 upbm affinity estimate (log intensity, higher = more binding, comparable within an allelic series)","12 upbm affinity estimate (log intensity, higher = more binding, comparable within an allelic series)","13.9 upbm affinity estimate (log intensity, higher = more binding, comparable within an allelic series)","11.2 upbm affinity estimate (log intensity, higher = more binding, comparable within an allelic series)","13.2 upbm affinity estimate (log intensity, higher = more binding, comparable within an allelic series)","12.2 upbm affinity estimate (log intensity, higher = more binding, comparable within an allelic series)","12.6 upbm affinity estimate (log intensity, higher = more binding, comparable within an allelic series)","11.8 upbm affinity estimate (log intensity, higher = more binding, comparable within an allelic series)","9.65 upbm affinity estimate (log intensity, higher = more binding, comparable within an allelic series)","11.4 upbm affinity estimate (log intensity, higher = more binding, comparable within an allelic series)","11.3 upbm affinity estimate (log intensity, higher = more binding, comparable within an allelic series)","9.26 upbm affinity estimate (log intensity, higher = more binding, comparable within an allelic series)","11.4 upbm affinity estimate (log intensity, higher = more binding, comparable within an allelic series)","10.7 upbm affinity estimate (log intensity, higher = more binding, comparable within an allelic series)","10.9 upbm affinity estimate (log intensity, higher = more binding, comparable within an allelic series)","7.69 upbm affinity estimate (log intensity, higher = more binding, comparable within an allelic series)","13.2 upbm affinity estimate (log intensity, higher = more binding, comparable within an allelic series)","7.88 upbm affinity estimate (log intensity, higher = more binding, comparable within an allelic series)","12.5 upbm affinity estimate (log intensity, higher = more binding, comparable within an allelic series)","13.3 upbm affinity estimate (log intensity, higher = more binding, comparable within an allelic series)"
CCGAGCGG,"6.41 upbm affinity estimate (log intensity, higher = more binding, comparable within an allelic series)","6.99 upbm affinity estimate (log intensity, higher = more binding, comparable within an allelic series)",–,–,–,"6.46 upbm affinity estimate (log intensity, higher = more binding, comparable within an allelic series)",–,–,"7.07 upbm affinity estimate (log intensity, higher = more binding, comparable within an allelic series)",–,–,"6.48 upbm affinity estimate (log intensity, higher = more binding, comparable within an allelic series)",–,–,"6.49 upbm affinity estimate (log intensity, higher = more binding, comparable within an allelic series)",–,–,"6.36 upbm affinity estimate (log intensity, higher = more binding, comparable within an allelic series)",–,–
AATTAGTA,"11.7 upbm affinity estimate (log intensity, higher = more binding, comparable within an allelic series)","11.6 upbm affinity estimate (log intensity, higher = more binding, comparable within an allelic series)","13.7 upbm affinity estimate (log intensity, higher = more binding, comparable within an allelic series)","11.1 upbm affinity estimate (log intensity, higher = more binding, comparable within an allelic series)","12.9 upbm affinity estimate (log intensity, higher = more binding, comparable within an allelic series)","11.7 upbm affinity estimate (log intensity, higher = more binding, comparable within an allelic series)","12.3 upbm affinity estimate (log intensity, higher = more binding, comparable within an allelic series)","11.7 upbm affinity estimate (log intensity, higher = more binding, comparable within an allelic series)","9.25 upbm affinity estimate (log intensity, higher = more binding, comparable within an allelic series)","11.2 upbm affinity estimate (log intensity, higher = more binding, comparable within an allelic series)","11 upbm affinity estimate (log intensity, higher = more binding, comparable within an allelic series)","9.01 upbm affinity estimate (log intensity, higher = more binding, comparable within an allelic series)","11 upbm affinity estimate (log intensity, higher = more binding, comparable within an allelic series)","10.4 upbm affinity estimate (log intensity, higher = more binding, comparable within an allelic series)","10.5 upbm affinity estimate (log intensity, higher = more binding, comparable within an allelic series)","7.8 upbm affinity estimate (log intensity, higher = more binding, comparable within an allelic series)","12.9 upbm affinity estimate (log intensity, higher = more binding, comparable within an allelic series)","7.68 upbm affinity estimate (log intensity, higher = more binding, comparable within an allelic series)","12.3 upbm affinity estimate (log intensity, higher = more binding, comparable within an allelic series)",–
AATTATAA,"11.6 upbm affinity estimate (log intensity, higher = more binding, comparable within an allelic series)","11.4 upbm affinity estimate (log intensity, higher = more binding, comparable within an allelic series)","13.7 upbm affinity estimate (log intensity, higher = more binding, comparable within an allelic series)","11.4 upbm affinity estimate (log intensity, higher = more binding, comparable within an allelic series)","13.1 upbm affinity estimate (log intensity, higher = more binding, comparable within an allelic series)","11.7 upbm affinity estimate (log intensity, higher = more binding, comparable within an allelic series)","12.4 upbm affinity estimate (log intensity, higher = more binding, comparable within an allelic series)","11.5 upbm affinity estimate (log intensity, higher = more binding, comparable within an allelic series)","9.09 upbm affinity estimate (log intensity, higher = more binding, comparable within an allelic series)","11.2 upbm affinity estimate (log intensity, higher = more binding, comparable within an allelic series)","11 upbm affinity estimate (log intensity, higher = more binding, comparable within an allelic series)","8.29 upbm affinity estimate (log intensity, higher = more binding, comparable within an allelic series)","10.8 upbm affinity estimate (log intensity, higher = more binding, comparable within an allelic series)","10.4 upbm affinity estimate (log intensity, higher = more binding, comparable within an allelic series)","10.4 upbm affinity estimate (log intensity, higher = more binding, comparable within an allelic series)","7.93 upbm affinity estimate (log intensity, higher = more binding, comparable within an allelic series)","13 upbm affinity estimate (log intensity, higher = more binding, comparable within an allelic series)","7.89 upbm affinity estimate (log intensity, higher = more binding, comparable within an allelic series)","12.1 upbm affinity estimate (log intensity, higher = more binding, comparable within an allelic series)","13.3 upbm affinity estimate (log intensity, higher = more binding, comparable within an allelic series)"
AATTAGCC,"11.4 upbm affinity estimate (log intensity, higher = more binding, comparable within an allelic series)","11.9 upbm affinity estimate (log intensity, higher = more binding, comparable within an allelic series)","13.8 upbm affinity estimate (log intensity, higher = more binding, comparable within an allelic series)","10.7 upbm affinity estimate (log intensity, higher = more binding, comparable within an allelic series)","12.6 upbm affinity estimate (log intensity, higher = more binding, comparable within an allelic series)","11.5 upbm affinity estimate (log intensity, higher = more binding, comparable within an allelic series)","12.1 upbm affinity estimate (log intensity, higher = more binding, comparable within an allelic series)","11.2 upbm affinity estimate (log intensity, higher = more binding, comparable within an allelic series)","9.22 upbm affinity estimate (log intensity, higher = more binding, comparable within an allelic series)","10.8 upbm affinity estimate (log intensity, higher = more binding, comparable within an allelic series)",–,"8.71 upbm affinity estimate (log intensity, higher = more binding, comparable within an allelic series)","10.8 upbm affinity estimate (log intensity, higher = more binding, comparable within an allelic series)","10.1 upbm affinity estimate (log intensity, higher = more binding, comparable within an allelic series)","10.2 upbm affinity estimate (log intensity, higher = more binding, comparable within an allelic series)",–,"12.9 upbm affinity estimate (log intensity, higher = more binding, comparable within an allelic series)","7.46 upbm affinity estimate (log intensity, higher = more binding, comparable within an allelic series)","12.4 upbm affinity estimate (log intensity, higher = more binding, comparable within an allelic series)","13.2 upbm affinity estimate (log intensity, higher = more binding, comparable within an allelic series)"
AATTAAAT,"11.5 upbm affinity estimate (log intensity, higher = more binding, comparable within an allelic series)","11.5 upbm affinity estimate (log intensity, higher = more binding, comparable within an allelic series)","13.9 upbm affinity estimate (log intensity, higher = more binding, comparable within an allelic series)","11.3 upbm affinity estimate (log intensity, higher = more binding, comparable within an allelic series)","13.1 upbm affinity estimate (log intensity, higher = more binding, comparable within an allelic series)","11.6 upbm affinity estimate (log intensity, higher = more binding, comparable within an allelic series)","12.4 upbm affinity estimate (log intensity, higher = more binding, comparable within an allelic series)","11.5 upbm affinity estimate (log intensity, higher = more binding, comparable within an allelic series)","9.35 upbm affinity estimate (log intensity, higher = more binding, comparable within an allelic series)","11.3 upbm affinity estimate (log intensity, higher = more binding, comparable within an allelic series)","11.6 upbm affinity estimate (log intensity, higher = more binding, comparable within an allelic series)","8.88 upbm affinity estimate (log intensity, higher = more binding, comparable within an allelic series)","11.4 upbm affinity estimate (log intensity, higher = more binding, comparable within an allelic series)","10.5 upbm affinity estimate (log intensity, higher = more binding, comparable within an allelic series)","10.3 upbm affinity estimate (log intensity, higher = more binding, comparable within an allelic series)","7.81 upbm affinity estimate (log intensity, higher = more binding, comparable within an allelic series)","13.1 upbm affinity estimate (log intensity, higher = more binding, comparable within an allelic series)","7.97 upbm affinity estimate (log intensity, higher = more binding, comparable within an allelic series)","12.2 upbm affinity estimate (log intensity, higher = more binding, comparable within an allelic series)","13.4 upbm affinity estimate (log intensity, higher = more binding, comparable within an allelic series)"
AACTAATT,"11.5 upbm affinity estimate (log intensity, higher = more binding, comparable within an allelic series)","11.5 upbm affinity estimate (log intensity, higher = more binding, comparable within an allelic series)","13.7 upbm affinity estimate (log intensity, higher = more binding, comparable within an allelic series)","11.1 upbm affinity estimate (log intensity, higher = more binding, comparable within an allelic series)","12.7 upbm affinity estimate (log intensity, higher = more binding, comparable within an allelic series)","11.5 upbm affinity estimate (log intensity, higher = more binding, comparable within an allelic series)","12.2 upbm affinity estimate (log intensity, higher = more binding, comparable within an allelic series)","11.5 upbm affinity estimate (log intensity, higher = more binding, comparable within an allelic series)","9.12 upbm affinity estimate (log intensity, higher = more binding, comparable within an allelic series)","11.2 upbm affinity estimate (log intensity, higher = more binding, comparable within an allelic series)","11.2 upbm affinity estimate (log intensity, higher = more binding, comparable within an allelic series)","8.89 upbm affinity estimate (log intensity, higher = more binding, comparable within an allelic series)","11.1 upbm affinity estimate (log intensity, higher = more binding, comparable within an allelic series)","10.3 upbm affinity estimate (log intensity, higher = more binding, comparable within an allelic series)","10.3 upbm affinity estimate (log intensity, higher = more binding, comparable within an allelic series)","7.84 upbm affinity estimate (log intensity, higher = more binding, comparable within an allelic series)","12.9 upbm affinity estimate (log intensity, higher = more binding, comparable within an allelic series)","7.81 upbm affinity estimate (log intensity, higher = more binding, comparable within an allelic series)","12.3 upbm affinity estimate (log intensity, higher = more binding, comparable within an allelic series)","13.3 upbm affinity estimate (log intensity, higher = more binding, comparable within an allelic series)"

# — publication PMC11006913
